High-throughput results deposited in PubChem by several laboratories.
Compounds with a hit are over-represented: about 4.1% of the library has one in this group of screens.
hcDAF12 agonist: H. contortus DAF-12 activation, primary screen; actives 1.4% (n = 370,000); AID 652067; HEK293 hcDAF-12 lit1-tk-luc reporter, luminescence; 0% DMSO, 100% Δ7-dafachronic acid; activation, % at 6.8 µM;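 active means activation above the mean of all tested compounds plus 3 SD, cut at about 5.5% in these data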
DAX1 inh-1: inhibitors of human orphan nuclear receptor DAX1 (NR0B1); P51843; inhibition, % at 6.75 µM; actives 0.99% (n = 340,000); AID 504766; HEK293 Gal4-DAX1 luciferase reporter, luminescence;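 active means inhibition above the mean over all tested compounds plus 3 SD, cut at about 4.2% in these data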;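 further: inhibition shows as a rise in luminescence from relieved DAX1 repression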
Target sequence (P51843 207-470 limits assumed): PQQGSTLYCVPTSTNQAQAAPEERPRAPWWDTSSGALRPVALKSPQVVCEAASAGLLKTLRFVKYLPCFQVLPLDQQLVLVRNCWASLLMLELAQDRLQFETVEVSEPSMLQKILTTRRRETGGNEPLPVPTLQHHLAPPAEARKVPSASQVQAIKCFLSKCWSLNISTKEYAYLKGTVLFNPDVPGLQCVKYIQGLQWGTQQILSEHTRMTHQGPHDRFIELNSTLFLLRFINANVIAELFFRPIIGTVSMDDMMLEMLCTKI
hgDAF-12 ag: hgDAF-12 agonism, primary luciferase screen; HEK293 GAL4-hgDAF12 UAS-luciferase reporter, agonist luminescence; normalized to butyrate control; activation, % at 6.8 µM; actives 1.8% (n = 370,000); AID 687014;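 active means activation above a cutoff set at the mean of all screened compounds plus 3 SD, cut at about 10% in these data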
DAX1 inh-2: DAX1 (NR0B1) inhibition, primary screen; HEK293T StAR-luciferase reporter, SF-1/DAX-1 repression relief; inhibition, % at 6.8 µM; actives 1.1% (n = 370,000); AID 652010;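 active means inhibition above the mean over all tested compounds plus 3 SD, cut at about 3.6% in these data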;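 further: higher inhibition means more luminescence from relief of DAX-1 repression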
ssDAF12 agonist: activates DAF-12 receptor from parasite S. stercoralis; HEK293 ssDAF-12/GRIP1 lit1-tk-luc reporter, luminescence; % of 3 µM dafachronic acid response; activation, % at 6.8 µM; actives 1% (n = 370,000);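 active means activation above the mean over all tested compounds plus 3 SD, cut at about 0.9% in these data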
PolyA inhibitor: inhibitors of polyadenylation in S. cerevisiae. S. cerevisiae SKY197-pL101 polyadenylation reporter, beta-gal luminescence; efflux-impaired pdr1/pdr3 knockout yeast; score 100 = 6 SD above DMSO. actives 0.02% (n = 300,000). activity score, % at 12 µM. AID 1875;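 active means lowest replicate activity score at least 50, where 100 means six control SD above control mean; inconclusive means lowest score under 50 but half or more replicates reach 50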;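 further: yeast exposed to compound for 9 h at 30 °C; higher score means more reporter readthrough which indicates perturbed polyadenylation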
LXRb hcDAF ctr: LXR-beta agonism as hcDAF-12 counter-screen. activation, % at 6.8 µM. HEK293 Gal4-LXR tk-luc reporter, luminescence, 24 h; normalized: DMSO 0%, positive control 100%. shares compounds with hcDAF12 agonist. 3,400 tested, under 10 active;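 active means mean percent activation of the reporter above a cutoff set as the average over tested compounds plus their standard deviation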
hcDAF12 conf: confirmation of H. contortus DAF-12 agonists | actives 61% (n = 3,400) | shares compounds with hcDAF12 agonist | HEK293 hcDAF-12 lit1-tk-luc reporter, luminescence; % of Δ7-dafachronic acid response | activation, % at 6.8 µM | AID 743032;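 active means mean activation across triplicate tests above the threshold derived from the earlier primary screen, cut at about 5.5% in these data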
Numbers stand for hits; – = inactive; ? = inconclusive; · = not tested or not shown.

SMILES	hcDAF12 agonist	DAX1 inh-1	hgDAF-12 ag	DAX1 inh-2	ssDAF12 agonist	PolyA inhibitor	LXRb hcDAF ctr	hcDAF12 conf
COc1ccc(O)c(CN2CCCC(N3CCc4ccccc4C3)C2)c1 (centres undefined)	–	–	–	–	–	–	·	·
Cc1c(C(=O)Nc2nccs2)oc2ccc(Br)cc12	9.2	–	–	4.1	2.3	·	–	13
Cc1cc(C)c2c(N)c(C(=O)c3ccccc3)oc2n1	–	–	–	–	–	–	·	·
CCOC(=O)Cc1csc(SCn2nnc3ccccc3c2=O)n1	–	–	–	–	–	–	·	·
Cc1ccc(C(=O)c2c3ccc(C(F)(F)F)cc3[n+]([O-])n2CCC(N)=O)cc1	7.8	–	–	–	–	–	–	–
Cc1ccc(C2c3[nH]c4ccccc4c3C[C@H]3C(=O)N(c4ccccc4C(=O)N4CCC[C@@H]4C(=O)O)C(=O)N23)cc1 (some centres undefined)	10	–	–	–	–	–	–	–
CCCCOC(=O)Nc1ccc(N(C)C)cc1	7.2	–	11	4.4	–	?	–	5.8
O=C(Cc1ccccc1)N/N=C/c1cc(Br)cc(Br)c1O	–	–	–	–	–	–	·	·
COCc1c(C(=O)Nc2nc(C)cs2)oc2ccccc12	6.8	–	–	–	–	–	–	5.7
O=C(Nc1ccccc1)C(=O)Nc1cccnc1	9.3	–	–	–	–	–	–	–
COc1ccccc1NC(=O)NC(=O)c1ccccc1	11	–	–	–	–	–	–	13
COc1ccc(N2CCN(C(=O)c3ccc4nc(N5CCCCC5)sc4c3)CC2)cc1	–	–	–	–	–	–	·	·
O=S1(=O)CC2c3ccccc3CCN2CN1Cc1ccc(F)cc1 (centres undefined)	–	·	–	–	–	·	·	·
CCOc1ccccc1NC(=S)Nc1ccc(S(N)(=O)=O)cc1	–	–	–	–	–	–	·	·
O=C(CN1CCCc2ccccc21)N/N=C/c1c(O)ccc2ccccc12	–	–	–	–	–	–	·	·
Cc1ccc(S(=O)(=O)N(C)c2ccc(OCC(=O)Nc3nnc(C4CC4)s3)cc2)cc1	–	–	–	–	–	–	·	·
COc1ccc(N=Cc2[nH]c3ccccc3c2O)cc1	12	–	–	–	–	–	–	9.6
O=C(CSc1nnc(-c2ccc(Cl)cc2)n1C1CCCCC1)NN=Cc1c(O)ccc2ccccc12	–	·	–	–	–	·	·	·
O=C(OCc1ccc([N+](=O)[O-])cc1)c1ccc2ccccc2n1	–	–	–	–	–	–	·	·
Cc1c(C(=O)NC2CCCCC2)oc2ccc(F)cc12	18.5	–	10.5	–	–	–	–	8.3
C/C(N)=C(/C#N)C(=O)CSc1nnnn1-c1ccccc1	–	–	–	–	–	–	·	·
Cc1ccc2nc(-c3cc(-c4ccccc4)no3)cn2c1	8.1	–	12	–	–	–	–	–
Cc1ccc(-c2nc(NCCN(C)C)c3ccccc3n2)cc1	14	–	–	–	–	–	–	8.7
Cc1nc(NC(=O)c2ccccc2O)sc1C	–	–	–	–	–	–	·	·
O=C(NCCOc1ccccc1)C1C(=O)Nc2ccccc2C(=O)N1C1CCCCC1 (centres undefined)	–	·	–	–	–	·	·	·
SMILES	hcDAF12 agonist	DAX1 inh-1	hgDAF-12 ag	DAX1 inh-2	ssDAF12 agonist	PolyA inhibitor	LXRb hcDAF ctr	hcDAF12 conf
COC(=O)CC(=O)CSc1nc2c(cc1C#N)CCCCC2	10	–	11	–	–	–	–	–
O=C(N/N=C/c1ccc(OCc2ccccc2)cc1)c1cccs1	–	–	–	–	–	–	·	·
Cc1c(O)ccc(/C=N/Nc2ncccc2[N+](=O)[O-])c1O	7.5	–	–	–	1.2	–	–	6.0
Fc1cccc(Cc2c(-c3cccc(Cl)c3)nc3c4ccccc4ccn23)c1	–	·	–	–	–	·	·	·
CN(C(=O)COc1cc(=O)n(C)c2ccccc12)c1ccc(Br)cc1	6.8	–	–	–	–	–	–	–
CCc1cc2c(=O)oc(-c3ccc(Br)cc3)nc2s1	–	–	–	–	–	–	·	·
O=C(NC1CCN(C(=O)N2CCOCC2)CC1)c1ccccc1	–	–	–	–	–	–	·	·
CCN(CC)CCn1c(=N)n(CC(=O)c2ccc(C)cc2)c2ccccc21	8.2	–	–	–	1.2	–	–	–
Cc1ccc(CNC(=O)CN(C)S(=O)(=O)c2cccs2)cc1	–	–	–	–	–	–	·	·
Cc1ccc(NC(=O)C2C3/C=C\CCCCC32)cc1C (centres undefined)	–	–	–	–	–	–	·	·
Cc1cc(C)c(C(=O)CSC2=NC(N)=C(C#N)C3(CCCCC3)C2C(N)=O)cc1C (centres undefined)	–	–	–	–	–	–	·	·
CC(=O)c1sc(N/N=C/c2cccc(O)c2)nc1C	7.1	–	12	–	–	–	–	–
Cc1oc(-c2ccccc2)nc1C(=O)Nc1nccs1	8.7	–	–	–	–	–	–	8.5
O=C(Nc1cccc(Cl)c1)N1CCc2ccccc2C1	–	–	–	–	–	–	·	·
Cc1cccc(Cn2cc(COC(=O)N(C)Cc3ccccc3)nn2)c1	–	·	–	–	–	·	·	·
Cn1cc(CN2CCC(n3nccc3NC(=O)Cc3ccccc3)CC2)cn1	–	–	–	–	–	–	·	·
CNC[C@H]1Oc2ccc(NC(=O)Nc3ccccc3)cc2CC(=O)N([C@H](C)CO)C[C@H]1C	–	–	–	–	–	·	·	·
COc1ccc(NC(=O)CCCNS(=O)(=O)c2ccc3[nH]c(=O)oc3c2)cc1OC	–	·	–	–	–	·	·	·
O=C(/C(=C(/[O-])c1ccccc1)[n+]1ccccc1)c1ccc([N+](=O)[O-])cc1	–	–	–	–	–	–	·	·
Cc1cc2ncc(-c3ncc(C(F)(F)F)cc3Cl)cn2n1	8.3	–	12	–	–	–	–	6.7
CN1c2ccsc2/C(=N/Nc2ccc(F)cc2)CS1(=O)=O	7.1	5.9	–	–	4.7	·	–	9.1
Clc1ccccc1OCc1nc(-c2ccc(Br)o2)no1	6.7	–	–	–	–	–	–	–
CCCCN1CCN(C2=Nc3ccccc3Sc3ccccc32)CC1	–	·	–	–	–	·	·	·
O=C(CCn1c(=S)oc2ccccc21)Nc1cccc(F)c1	7.5	–	–	–	–	–	–	–
CC(=O)Nc1cnc(-c2cc(C)c(O)c(C)c2)cn1	–	·	–	–	–	·	·	·
COc1ccc(NC(=O)Nc2nc3ccccc3s2)cc1	7.1	–	11.2	–	–	–	–	–
